Screening data as filed in PubChem.
Rows were chosen to be rich in hits. Some 12% of all compounds tested hit in one or more screens of this group.
G9a block – qHTS Assay for Inhibitors of Histone Lysine Methyltransferase G9a. Histone-lysine N-methyltransferase EHMT2 (Homo sapiens), Q96KQ7. G9a H3K9 monomethylation, AlphaScreen, 2 h. Potency, µM (top dose mostly 102 µM), actives largely listed as inhibitors. actives 8.8% (n = 350,000); also: nearly all actives have a fitted effect of over 75% in size
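Compounds were preincubated with 20 nM G9a for 15 min, after which biotinylated H3K9 peptide (500 nM) and SAM (20 uM) started a 2 h room-temperature reaction. Monomethylated product was quantified by antibody-based AlphaScreen chemiluminescence.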
BAZ2B inh – qHTS Assay for Inhibitors of BAZ2B | actives 4.4% (n = 360,000) | AlphaScreen BAZ2B-H3K14Ac peptide displacement | Potency, µM (top dose mostly 114 µM), most hits filed as inhibitors | Bromodomain adjacent to zinc finger domain protein 2B (Homo sapiens), Q9UIF8 | AID 504333, 2011; also: nearly all actives have a fitted effect of over 60% in size
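BAZ2B (50 nM) with biotin-H3(5-23)K14Ac peptide (50 nM) in PBS pH 7.4, 0.01% Tween-20, preformed 30 min, then compound 30 min at room temperature; top concentration 110uM. AlphaScreen streptavidin donor/nickel chelate acceptor beads (10 ug/mL final), 20 min dark, signal read.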
JMJD2A Tudor inh – qHTS Assay for Inhibitors of JMJD2A-Tudor Domain. AlphaScreen JMJD2A-Tudor / H3K4me3 peptide binding. Potency, µM (top dose mostly 114 µM), usual class: inhibitors. actives 4.4% (n = 390,000). AID 504339, 2011; also: nearly all actives have a fitted effect of over 50% in size
Target sequence (O75164 whole entry, looked up, the tested form may be a part): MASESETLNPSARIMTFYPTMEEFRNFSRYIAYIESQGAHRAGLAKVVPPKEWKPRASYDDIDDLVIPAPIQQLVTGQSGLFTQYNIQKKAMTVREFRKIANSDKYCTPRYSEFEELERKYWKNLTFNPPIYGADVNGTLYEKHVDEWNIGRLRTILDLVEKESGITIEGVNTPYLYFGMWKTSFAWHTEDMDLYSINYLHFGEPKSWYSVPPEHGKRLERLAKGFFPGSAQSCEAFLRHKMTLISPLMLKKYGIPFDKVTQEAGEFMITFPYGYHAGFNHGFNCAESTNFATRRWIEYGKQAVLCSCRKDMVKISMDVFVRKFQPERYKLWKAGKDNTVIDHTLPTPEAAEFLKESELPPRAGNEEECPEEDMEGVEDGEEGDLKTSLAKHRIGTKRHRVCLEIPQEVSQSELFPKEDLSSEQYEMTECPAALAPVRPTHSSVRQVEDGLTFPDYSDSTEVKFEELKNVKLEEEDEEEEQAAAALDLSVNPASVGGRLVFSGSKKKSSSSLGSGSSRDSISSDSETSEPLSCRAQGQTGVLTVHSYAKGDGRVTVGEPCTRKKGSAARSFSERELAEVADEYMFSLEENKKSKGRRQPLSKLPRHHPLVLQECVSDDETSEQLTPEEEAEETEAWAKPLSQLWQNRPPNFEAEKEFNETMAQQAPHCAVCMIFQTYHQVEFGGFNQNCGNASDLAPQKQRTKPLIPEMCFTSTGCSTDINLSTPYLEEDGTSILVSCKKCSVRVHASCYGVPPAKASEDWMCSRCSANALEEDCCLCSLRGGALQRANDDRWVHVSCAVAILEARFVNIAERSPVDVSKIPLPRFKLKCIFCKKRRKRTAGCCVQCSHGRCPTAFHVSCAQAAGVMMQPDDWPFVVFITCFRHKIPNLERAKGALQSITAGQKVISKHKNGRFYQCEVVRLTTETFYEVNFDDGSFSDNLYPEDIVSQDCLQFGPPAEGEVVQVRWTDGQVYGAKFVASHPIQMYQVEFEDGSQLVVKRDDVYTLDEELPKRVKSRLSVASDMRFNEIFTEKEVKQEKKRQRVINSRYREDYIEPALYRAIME
HP1b chromo inh – HTS for Inhibitors of HP1-beta Chromodomain Interactions with Methylated Histone Tails | Chromobox protein homolog 1 (Homo sapiens), P83916 | AlphaScreen HP1-beta / biotin-H3K9me3 peptide binding | Potency, µM (highest dose often 114 µM), actives largely listed as inhibitors | actives 0.56% (n = 390,000) | AID 540317, 2011; also: nearly all actives have a fitted effect of over 70% in size
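HP1-beta protein (50 nM final) preincubated 30 min at room temperature with biotinylated H3(1-18)K9me3 peptide (50 nM) in PBS pH 7.4, 0.01% Tween-20, then compound added for 30 min. AlphaScreen streptavidin donor/nickel chelate acceptor beads (10 ug/mL final), 30 min dark, luminescence read.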
Sfp inh – qHTS Assay for Inhibitors of Bacillus subtilis Sfp phosphopantetheinyl transferase (PPTase). Potency, µM, hits mostly inhibitors. 4'-phosphopantetheinyl transferase ffp (Bacillus subtilis), Q9F4F7. AID 1490, 2009. actives 3.5% (n = 310,000). Biochemical Sfp PPTase activity, qHTS;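 also: the enzyme is Sfp with the accession as filed and its product quenches rhodamine fluorescence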
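Compounds were incubated with enzyme (final 15 nM) for 15 min at room temperature before substrate addition started the reaction. Fluorescence at 525 nm excitation, 598 nm emission was recorded immediately and after 30 minutes.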
Each line names hits and unclear results; the compound was inactive in the other large screens. Calls follow the shape of the dose curve; as a rule, active = well fitted curve in the direction sought with a large enough effect; inconclusive = small, poorly fitted or top-dose-only effect, or another doubt; inactive = no such curve, though single readings can be large; an effect the other way counts as inactive or inconclusive.

CCC(Sc1ncnc2sc(C)c(C)c12)C(=O)OC (centres undefined)	G9a block 2µM, BAZ2B inh inconclusive
COc1ccccc1-c1cc(C(=O)Nc2cccnc2Cl)no1	none
Cc1ccc(N2CN(CCc3ccccc3)CNC2=S)cc1	none (no result: G9a block)
CN1C(=O)C(N=Nc2ccccc2C(=O)O)N(C)C1=S (centres undefined)	G9a block 1.8µM, BAZ2B inh inconclusive
Cc1c(C(=O)OCc2ccccc2)[nH]c2c1C(=O)CC(c1ccc(N(C)C)cc1)C2 (centres undefined)	none (no result: Sfp inh)
Cc1nc2ccc(S(=O)(=O)NCC(=O)N3CCN(c4ccccn4)CC3)cc2s1	none
CCOC(=O)c1ccc2c(c1)nc(SCC(=O)c1ccco1)n2CC	G9a block inconclusive, JMJD2A Tudor inh inconclusive, Sfp inh 50µM
CN(C)c1ccc(CNS(=O)(=O)c2ccc(-c3cc(C(F)(F)F)on3)s2)cc1	none (no result: Sfp inh)
CC(C)(C)N=C1NN=C(c2ccc(S(=O)(=O)N3CCCCC3)cc2)CS1	G9a block 35µM (no result: Sfp inh)
CCOC(=O)C1CCN(Cc2ccc(O)c(OC)c2)CC1	G9a block 31.6µM, BAZ2B inh inconclusive, JMJD2A Tudor inh 3.16µM, HP1b chromo inh inconclusive
O=C(CSCc1cnn(-c2ccccc2)c1-n1cccc1)N1CCN(Cc2ccccc2)CC1	G9a block 40µM, BAZ2B inh inconclusive, JMJD2A Tudor inh inconclusive
CCOc1ccc(-n2nc(CO)c(C(=O)NCC(c3ccccc3)c3ccccc3)n2)cc1	none (no result: Sfp inh)
N#C/C(=N/Nc1ccc(S(=O)(=O)N2CCOCC2)cc1)C(N)=O	HP1b chromo inh inconclusive
CCC(=O)N1CCc2cc(S(=O)(=O)NCCN3CCC(C)CC3)ccc21	none
O=C(Nc1ccc(CN2CCOCC2)cc1)c1ccc2ccccc2c1	none (no result: G9a block)
CCC(CO)Oc1cc(NCc2cccc(F)c2)c2ncn(C(C)C)c2c1 (centres undefined)	JMJD2A Tudor inh inconclusive (no result: G9a block, BAZ2B inh, Sfp inh)
O=C(C1CCN(Cc2ccc(OCc3ccccc3)cc2)CC1)N1CCCC1	G9a block 14.1µM, BAZ2B inh 79.4µM, JMJD2A Tudor inh 1.58µM, HP1b chromo inh inconclusive, Sfp inh inconclusive
COc1ccc(Nc2cc(C)nc3ccc(OC)cc23)cc1	none (no result: G9a block)
CCCCNC(=O)C1CCN(Cc2ccc(OCc3ccccc3)cc2)CC1	G9a block 11.2µM, BAZ2B inh inconclusive, JMJD2A Tudor inh 3.55µM, HP1b chromo inh inconclusive
Cc1c(Cl)c(-c2n[nH]c(=S)n2-c2ccccc2)nn1C	G9a block 8.91µM, JMJD2A Tudor inh 4.47µM, Sfp inh inconclusive
O=C(O)c1ccc(N/N=C/c2cn(Cc3ccc(F)cc3)c3ccccc23)cc1	G9a block 45µM, BAZ2B inh 45µM, JMJD2A Tudor inh 56µM
CCn1c(SCC(=O)c2ccc(CNC(C)=O)o2)nnc1-c1cccs1	G9a block 18µM, JMJD2A Tudor inh inconclusive, Sfp inh 50µM
CC(C)Oc1ccccc1C1CC(=O)Nc2cc3c(cc21)OCO3 (centres undefined)	G9a block inconclusive, BAZ2B inh inconclusive, JMJD2A Tudor inh 56.2µM
COc1cc(C(=O)OCCc2c(C)nc3nc[nH]n3c2=O)cc(OC)c1OC	none
N#Cc1ccccc1Sc1ccccc1C(=O)NCC(c1ccco1)N1CCCC1 (centres undefined)	G9a block 2.8µM, BAZ2B inh 50µM, JMJD2A Tudor inh inconclusive, HP1b chromo inh inconclusive (no result: Sfp inh)
CN1CCC(NCCC(c2ccc(F)cc2)c2ccc(Cl)cc2)CC1 (centres undefined)	G9a block 25µM, BAZ2B inh 50µM, JMJD2A Tudor inh 0.71µM, Sfp inh inconclusive
CC(Nc1ccccc1)c1ccncc1 (centres undefined)	none
Cc1ccc(-c2ccccc2)n1-c1ccc(C(=O)O)cc1	G9a block 10µM, BAZ2B inh inconclusive, JMJD2A Tudor inh inconclusive, Sfp inh 71µM
Cc1c(NC(=O)/C(=C\c2ccccc2)NC(=O)c2ccccc2)c(=O)n(-c2ccccc2)n1C	none
Cc1c(NN=C(C#N)C#N)c(=O)n(-c2ccccc2)n1C	G9a block 10µM
O=C(/C=C/c1ccc(O)c(O)c1)OCCc1ccccc1	G9a block 3.55µM, JMJD2A Tudor inh 89.1µM, Sfp inh inconclusive (no result: BAZ2B inh)
